According to PubChem BioAssay AID1159580 (chemical genetic matrix, 2015):
Several values for one entry are separate records, joined by “and”; a condition that tells them apart may be missing. Identical values can stand only once. The whole screen tested about 5,500 compounds, of which about 2,000 (36%) were called active. Roughly 18% stayed inconclusive and do not appear here. Rule as the data show it: active = normalized growth mostly below about 0.91 (no sharp cut-off); inconclusive = no clear call, values can overlap the other calls; inactive = mostly above about 0.92. The list shows a part of the results.

Test: chemical genetic growth profiling, strain panel (AID 1159580);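 also: tested at 20 µM; growth read once vehicle control cultures reached saturation at 30 °C; 1 = growth at the plate median or of vehicle wells; lower values mean less growth of the strain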
Conditions: S. cerevisiae deletion strains, growth OD

Measured: normalized growth

C[C@H]1O[C@@H](O[C@H]2[C@@H](O)C[C@H](O[C@H]3[C@@H](O)C[C@H](O[C@H]4CC[C@]5(C)C6CC[C@]7(C)[C@@H](C8=CC(=O)OC8)CC[C@]7(O)C6CC[C@@H]5C4)O[C@@H]3C)O[C@@H]2C)C[C@H](O)[C@@H]1O (some centres not stated)
active: locus YGL253W, strain hxk2, active compounds read low 0.761
inactive: locus YAL021C, strain ccr4, active compounds read low 0.984 | locus YAL026C, strain drs2, active compounds read low 0.965 | locus YAL030W, strain snc1, active compounds read low 0.964 | locus YBL061C, strain skt5, active compounds read low 0.975 | locus YBR009C, strain hhf1, active compounds read low 0.968 | locus YBR021W, strain FUR4, active compounds read low 0.968 | locus YBR023C, strain chs3, active compounds read low 0.957 | locus YBR171W, strain sec66, active compounds read low 0.98 | locus YBR229C, strain ROT2, active compounds read low 0.982 | locus YBR231C, strain swc5, active compounds read low 0.979 | locus YBR279W, strain paf1, active compounds read low 0.967 | locus YCL011C, strain gbp2, active compounds read low 0.951 | locus YCL016C, strain dcc1, active compounds read low 0.921 | locus YCL029C, strain bik1, active compounds read low 0.976 | locus YCL061C, strain MRC1, active compounds read low 1.01 | locus YCL069W, strain vba3, active compounds read low 0.969 | locus YCR088W, strain abp1, active compounds read low 0.99 | locus YDL005C, strain med2, active compounds read low 1.01 | locus YDL035C, strain GPR1, active compounds read low 1.03 | locus YDL040C, strain nat1, active compounds read low 0.975 | locus YDL074C, strain BRE1, active compounds read low 0.982 | locus YDL101C, strain DUN1, active compounds read low 0.987 | locus YDL134C, strain PPH21, active compounds read low 1.02 | locus YDL185W, strain tfp1, active compounds read low 1 | locus YDL192W, strain arf1, active compounds read low 1 | locus YDR001C, strain nth1, active compounds read low 0.968 | locus YDR069C, strain doa4, active compounds read low 1.02 | locus YDR101C, strain arx1, active compounds read low 1.01 | locus YDR137W, strain rgp1, active compounds read low 0.976 | locus YDR159W, strain sac3, active compounds read low 0.948 | locus YDR162C, strain NBP2, active compounds read low 1.01 | locus YDR195W, strain ref2 1.03 | locus YDR297W, strain sur2, active compounds read low 0.986 | locus YDR318W, strain mcm21, active compounds read low 0.989 | locus YDR334W, strain swr1, active compounds read low 0.983 | locus YDR335W, strain msn5, active compounds read low 0.984 | locus YDR388W, active compounds read low 0.986 | locus YDR392W, strain spt3, active compounds read low 0.931 | locus YDR502C, strain sam2, active compounds read low 0.993 | locus YEL003W, strain gim4, active compounds read low 0.989 | locus YEL037C, strain rad23, active compounds read low 0.976 | locus YEL061C, strain CIN8 (second series), active compounds read low 0.971 | locus YEL061C, strain CIN8, active compounds read low 0.999 | locus YER015W, strain faa2, active compounds read low 0.977 | locus YER016W, strain bim1, active compounds read low 0.98 | locus YER110C, active compounds read low 0.989 | locus YER111C, strain swi4, active compounds read low 0.969 | locus YER155C, strain BEM2 (second series), active compounds read low 1.03 | locus YER155C, strain BEM2, active compounds read low 0.988 | locus YER167W, strain BCK2, active compounds read low 1 | locus YFR010W, strain ubp6, active compounds read low 1 | locus YGL078C, strain dbp3, active compounds read low 0.983 | locus YGL086W, strain mad1, active compounds read low 1.02 | locus YGL167C, strain pmr1, active compounds read low 1 | locus YGL173C, strain kem1, active compounds read low 0.972 | locus YGL227W, strain vid30, active compounds read low 0.989 | locus YGL240W, strain doc1, active compounds read low 1.05 | locus YGL248W, strain PDE1, active compounds read low 0.959 | locus YGR135W, strain pre9, active compounds read low 0.965 | locus YGR252W, strain gcn5, active compounds read low 0.967 | locus YHR013C, strain ard1, active compounds read low 0.984 | locus YHR027C, strain rpn1, active compounds read low 0.996 | locus YHR030C, strain SLT2, active compounds read low 1 and 1.02 | locus YHR079C, strain IRE1 (second series), active compounds read low 0.982 | locus YHR079C, strain IRE1, active compounds read low 1.03 | locus YHR094C, strain hxt1, active compounds read low 0.978 | locus YHR129C, strain ARP1, active compounds read low 1 | locus YHR142W, strain chs7, active compounds read low 0.926 | locus YHR200W, strain rpn10, active compounds read low 0.999 | locus YIL066C, strain RNR3, active compounds read low 0.993 | locus YIL073C, strain SPO22, active compounds read low 0.936 | locus YIL125W, strain kgd1, active compounds read low 0.985 | locus YIR030C, strain dcg1, active compounds read low 0.976 | locus YJL092W, strain hpr5, active compounds read low 0.981 | locus YJL095W, strain BCK1 (second series), active compounds read low 0.991 | locus YJL095W, strain BCK1, active compounds read low 0.953 and 1.05 | locus YJL115W, strain asf1, active compounds read low 0.965 | locus YJL129C, strain trk1, active compounds read low 0.988 | locus YJL134W, strain LCB3, active compounds read low 0.995 | locus YJL154C, strain vps35, active compounds read low 0.979 | locus YJL164C, strain tpk1, active compounds read low 0.962 | locus YJL166W, strain qcr8, active compounds read low 1.03 | locus YJL168C, strain set2, active compounds read low 0.981 | locus YJL187C, strain SWE1 (second series), active compounds read low 0.974 | locus YJR043C, strain POL32, active compounds read low 1.04 | locus YJR066W, strain TOR1, active compounds read low 0.958 | locus YKL009W, strain mrt4, active compounds read low 0.978 | locus YKL068W, active compounds read low 0.989 | locus YKL085W, strain MDH1 (second series), active compounds read low 0.963 | locus YKL085W, strain MDH1, active compounds read low 0.963 | locus YKL160W, strain elf1, active compounds read low 0.985 | locus YKR001C, strain vps1, active compounds read low 0.976 | locus YKR026C, strain gcn3, active compounds read low 0.977 | locus YKR091W, strain srl3, active compounds read low 0.967 | locus YLL001W, strain dnm1, active compounds read low 0.989 | locus YLL026W, active compounds read low 0.977 | locus YLL041C, strain sdh2, active compounds read low 0.981 | locus YLR027C, strain aat2, active compounds read low 0.979 | locus YLR039C, strain RIC1, active compounds read low 0.999 | locus YLR058C, strain SHM2, active compounds read low 0.978 | locus YLR102C, strain apc9, active compounds read low 0.979 | locus YLR113W, strain HOG1, active compounds read low 1.03 | locus YLR221C, strain rsa3, active compounds read low 0.954 | locus YLR258W, strain gsy2, active compounds read low 0.96 | locus YLR262C, strain YPT6 (second series), active compounds read low 0.997 | locus YLR262C, strain YPT6, active compounds read low 0.992 | locus YLR268W, strain sec22, active compounds read low 0.988 | locus YLR320W, strain mms22, active compounds read low 0.928 | locus YLR330W, strain CHS5, active compounds read low 1 | locus YLR342W, strain FKS1 (second series), active compounds read low 1.04 | locus YLR342W, strain FKS1, active compounds read low 1 | locus YLR357W, strain rsc2, active compounds read low 1.07 | locus YLR370C, strain arc18, active compounds read low 0.956 | locus YLR371W, strain rom2, active compounds read low 0.98 | locus YLR384C, strain iki3, active compounds read low 0.954 | locus YLR418C, strain cdc73, active compounds read low 0.928 | locus YML016C, strain PPZ1, active compounds read low 1 | locus YML032C, strain rad52, active compounds read low 0.996 | locus YML120C, strain ndi1, active compounds read low 0.992 | locus YML124C, strain tub3, active compounds read low 0.975 | locus YMR058W, strain fet3, active compounds read low 1 | locus YMR078C, strain ctf18, active compounds read low 0.967 | locus YMR125W, strain sto1, active compounds read low 0.997 | locus YMR129W, active compounds read low 0.973 | locus YMR205C, strain PFK2, active compounds read low 0.924 | locus YMR223W, strain ubp8, active compounds read low 0.966 | locus YMR231W, strain pep5, active compounds read low 0.992 | locus YMR307W, strain GAS1, active compounds read low 1.1 | locus YNL067W, strain RPL9B, active compounds read low 0.981 | locus YNL071W, strain lat1, active compounds read low 0.979 | locus YNL153C, strain GIM3, active compounds read low 0.983 | locus YNL183C, strain NPR1, active compounds read low 0.984 | locus YNL209W, strain ssb2, active compounds read low 0.977 | locus YNL233W, strain BNI4, active compounds read low 0.977 | locus YNL248C, strain rpa49, active compounds read low 0.979 | locus YNL250W, strain rad50, active compounds read low 0.997 | locus YNL271C, strain bni1, active compounds read low 0.973 | locus YNL298W, strain CLA4, active compounds read low 0.984 | locus YNL307C, strain MCK1, active compounds read low 0.978 | locus YNL322C, strain KRE1 (second series), active compounds read low 0.972 | locus YNR049C, strain mso1, active compounds read low 0.977 | locus YNR052C, strain pop2, active compounds read low 0.999 | locus YOL006C, strain TOP1, active compounds read low 0.896 | locus YOL012C, strain htz1 0.968 | locus YOL147C, strain pex11, active compounds read low 0.984 | locus YOR001W, strain rrp6, active compounds read low 1.03 | locus YOR061W, strain CKA2, active compounds read low 0.994 | locus YOR069W, strain VPS5, active compounds read low 0.994 | locus YOR070C, strain gyp1, active compounds read low 0.968 | locus YOR080W, strain dia2, active compounds read low 0.982 | locus YOR083W, strain WHI5, active compounds read low 0.967 | locus YOR106W, strain vam3, active compounds read low 1 | locus YOR136W, strain idh2, active compounds read low 0.985 | locus YOR144C, strain elg1, active compounds read low 0.985 | locus YOR184W, strain ser1, active compounds read low 0.963 | locus YOR231W, strain MKK1, active compounds read low 1.01 | locus YOR265W, strain rbl2, active compounds read low 0.988 | locus YOR270C, strain vph1, active compounds read low 0.89 | locus YOR290C, strain snf2, active compounds read low 0.944 | locus YOR316C, strain cot1, active compounds read low 0.977 | locus YPL051W, strain arl3, active compounds read low 1.01 | locus YPL078C, strain atp4, active compounds read low 1.02 | locus YPL106C, strain sse1, active compounds read low 0.989 | locus YPL240C, strain hsp82, active compounds read low 0.999 | locus YPL241C, strain CIN2, active compounds read low 1 | locus YPL256C, strain CLN2, active compounds read low 1.02 | locus YPR119W, strain clb2, active compounds read low 0.981 | locus YPR141C, strain kar3, active compounds read low 0.953 | locus YPR163C, strain tif3, active compounds read low 0.981 | locus YPR167C, strain met16, active compounds read low 0.989 | strain wtn01, active compounds read low 1
